Unmarked numbers belong to inactive results. The rule behind the calls is not given here.
What follows are binders tested against PDL1, Q9NZQ7.
Chain of PDL1, Q9NZQ7 (Q9NZQ7 whole entry): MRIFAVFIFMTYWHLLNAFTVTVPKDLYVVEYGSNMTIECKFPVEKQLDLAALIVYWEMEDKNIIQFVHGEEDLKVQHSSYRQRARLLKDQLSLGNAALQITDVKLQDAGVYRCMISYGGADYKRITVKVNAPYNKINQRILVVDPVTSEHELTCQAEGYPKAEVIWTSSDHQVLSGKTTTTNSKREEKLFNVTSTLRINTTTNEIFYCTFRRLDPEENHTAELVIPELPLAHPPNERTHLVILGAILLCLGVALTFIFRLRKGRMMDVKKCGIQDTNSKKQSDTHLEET

Row | Binder | binding in a display sort
1 | d8r1_design_ppi_1215_dldesign_0_cycle1_af2pred (protein) AEEVGRMALTAAEAGERIALEKVKDPATAAEGAALAKVAADALKAAAEKVPEVAERLNKAATELYKKVADAA | not found
2 | d8r1_design_ppi_684_dldesign_0_cycle1_af2pred (protein) AAAEEAEEKKYAMAKAAGAAASEIAKIDPALGRKVAIAAGEALSVDLETSYKILTDTLTEVAETGSPEAAAEAQKALDAVEAAYKA | not found
3 | d8r1_design_ppi_128_dldesign_0_cycle1_af2pred (protein) AQLEQIKAQAKKEIEEALEYAKKAKTDPSYLAKALGHLNKASQLAKQLPNAEEVKAEIDKAISAAIAGDYETVKKEAEEAIKLLEKD | not found
4 | d8r1_design_ppi_573_dldesign_0_cycle1_af2pred (protein) SAEQAALEAKAKEAALKAWEAAKQYKKTGYQEFKDAAKEYAYAAIAYFRGDTAAGKKYRDAADKLWAKAQAIAAA | binds (active)
5 | d8r1_design_ppi_1130_dldesign_0_cycle1_af2pred (protein) SMEEAEKAAKEIIELAKKAAEDPSYIDELAALAAKYIGSPEAKEALAEAIKILSKKSPELAKQFLAKYSAALAALRAAA | not found
6 | d8r1_design_ppi_423_dldesign_0_cycle1_af2pred (protein) DESDKNMELLTKAGAATSELVAKARADAKAAAAEGPEAVKAVAEEHSAKIKEVAEKLGKESSKSASFKGLIETATKTIKAYADAVVA | not found
7 | d8r1_design_ppi_146_dldesign_0_cycle1_af2pred (protein) YAQKIREAAEKLKSPEKKATLNAFADIAAKLEAEAKKAAAKDPAEGAKKLTAAKNLAAGALKLAEAKKEEE | not found
8 | d8r1_design_ppi_307_dldesign_0_cycle1_af2pred (protein) MMEEAEKIAEEAKKTADELLAQAKKGDPKPYVNQGFAELNKLLQEAAKLSPEAAEKVKEVLAEFRKQASKILDS | not found
9 | d8r1_design_ppi_307_dldesign_0_cycle0_af2pred (protein) EEARAEALAAEAAATAAALLAAARATDPRADIAAGAAALTAAAREAAALSPAAAAKVRAVIATFMAEALKLMDS | not found
10 | d8r1_design_ppi_623_dldesign_0_cycle1_af2pred (protein) AAAAAAADAAAAALLDAAAAAAKAAVELTPEEAAAVLGAIAAAAATALALAKDPAAKAKLLATASEVANTAAQNLSQAVRREEE | not found
11 | d8r1_design_ppi_1244_dldesign_0_cycle1_af2pred (protein) EEEAEKERERYEKAYYFAKAAIAAASSGLPAAVAAAKAFLQKAGEEIPEFLPAAKAATTAAEITAVATKVAAYAAAKIS | not found
12 | d8r1_design_ppi_479_dldesign_0_cycle0_af2pred (protein) EELAKEARELAKRGIEDPEKAPEAGRKIAELAAKAVAEGDSEAAAEAVAELTRLHKANPEAGREALILMAQKIAKVAREK | not found
13 | d8r1_design_ppi_997_dldesign_0_cycle1_af2pred (protein) ALSDAQSFVKAAKAAAEKAKELAKKDPEVAAKAVETAKKLAEAAVKASPEAKPQAEEAKKLAEEAKKVVEEAKKKAA | not found
14 | d8r1_design_ppi_1130_dldesign_0_cycle0_af2pred (protein) SAEEAEKAAKELIELAKKAAEDPSYIPEAAALAAKHIGTPEARTALAEAIKILMQKSPELAKQFLAAFSAALAALRAAA | not found
15 | d8r1_design_ppi_1104_dldesign_0_cycle1_af2pred (protein) DDLLKQAQATLKQAAALAATVSLAAASDFNAAMFLMRNPKNIPQAIKYAQQGAALAAASAKAPQIKALADEAVKLMKALAKAAAA | not found
16 | d8r1_design_ppi_855_dldesign_0_cycle1_af2pred (protein) GTGKNLIKVLETSAEKTAALAAELAPDPAAATALADAFEASAKGFAAIAKELGTEAEVKPAAEKAIKKVRDALDKALAAAAA | not found
17 | d8r1_design_ppi_408_dldesign_0_cycle1_af2pred (protein) ASAEAKKKALELIKKAVALTSQGLAKGDKALVKKGLEYAKKAKEEAAKSADAATLLKAVDNVEAMAKTVLDAL | not found
18 | d8r1_design_ppi_987_dldesign_0_cycle0_af2pred (protein) QAVLDKANELLAKAMKLFGKLSPENYAAALAAADAAIAAAKELQKEDPELGAALLASAEALKAAIKAKAA | not found
19 | d8r1_design_ppi_1260_dldesign_0_cycle1_af2pred (protein) MTAEEALAEMEKLTKEMKEVSPLAGNAMEAHLNKAKELVAAVAAEDPEKAAEVAAKSYEQAKALYKAMKEMIEEEKKEKELA | not found
